# According to PubChem BioAssay (EPA / NIEHS):
# Active and inactive are the calls of the source. Rule for the calls: active = hit-call score of the fitted dose curve at least 0.9, where 1 is the maximum; inactive = score below 0.9.
# Key:
# Conditions in all cases: mRNA level, 48 h; actives raise or lower the signal
# [1] = read-out: adenosine kinase (ADK) gene, ADK (gene 132); assay: LTEA_HepaRG_ADK: Life Technologies and Expression Analysis (LTEA) Assay for adenosine kinase (ADK) gene using HepaRG (AID 2283471)
# Procedure, shortened: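 Read-out is ADK transcript level measured by qRT-PCR and normalised to three housekeeping genes. Cells are human HepaRG, dosed for 48 h at up to 100 uM in 0.5% DMSO. Gain or loss of signal is fitted against DMSO controls.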
# [2] = read-out: Alpha-fetoprotein (AFP) gene, AFP (gene 174); assay: LTEA_HepaRG_AFP: Life Technologies and Expression Analysis (LTEA) Assay for Alpha-fetoprotein (AFP) gene using HepaRG (AID 2283472)
# Procedure, shortened: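 Measures AFP mRNA change in HepaRG after 48 h chemical exposure (8 half-log concentrations, highest 100 uM, 0.5% DMSO). Fold change relative to DMSO, fitted in both directions.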
# [3] = read-out: BCL2L11 (gene 10018); assay: LTEA_HepaRG_BCL2L11: Life Technologies and Expression Analysis (LTEA) Assay for Bcl-2 (BCL2L11) gene using HepaRG (AID 2283473)
# Procedure, shortened: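 HepaRG, 48 h exposure, 8-pt half-log series from 100 uM in 0.5% DMSO, duplicates; qRT-PCR (Fluidigm TaqMan) for BCL2L11, housekeeping-normalized; bidirectional curve fit relative to DMSO baseline.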
# [4] = read-out: Apolipoprotein A-V (APOA5) gene, APOA5 (gene 116519); assay: LTEA_HepaRG_APOA5: Life Technologies and Expression Analysis (LTEA) Assay for Apolipoprotein A-V (APOA5) gene using HepaRG (AID 2283474)
# Procedure, shortened: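 HepaRG, 48 h chemical exposure in serum-free induction medium, 8-pt half-log series (top 100 uM), 0.5% DMSO vehicle, duplicates. Readout: APOA5 mRNA by qRT-PCR, housekeeping-normalized; bidirectional fit vs DMSO baseline.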
# [5] = read-out: Apoptosis regulator Bcl-2 (Homo sapiens) (UniProt P10415); assay: LTEA_HepaRG_BCL2: Life Technologies and Expression Analysis (LTEA) Assay for Bcl-2 gene using HepaRG (AID 2283475)
# Procedure, shortened: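 Each chemical was tested in duplicate on HepaRG cultures held in serum-free induction medium for 48 h, highest concentration 100 uM with half-log dilutions. Transcript levels came from multiplexed qRT-PCR, normalised to housekeeping genes; activity was scored in either direction relative to DMSO.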
# [6] = read-out: Bcl-2 (BID) gene, BID (gene 637); assay: LTEA_HepaRG_BID: Life Technologies and Expression Analysis (LTEA) Assay for Bcl-2 (BID) gene using HepaRG (AID 2283476)
# Procedure, shortened: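 Assay used HepaRG hepatic cells treated 48 h in serum-free medium with half-log dilutions from 100 uM. Endpoint: BID mRNA, qRT-PCR, normalized to ACTB/GAPDH/POLR2A.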
# [7] = read-out: Caspase-3 (Homo sapiens) (UniProt P42574); assay: LTEA_HepaRG_CASP3: Life Technologies and Expression Analysis (LTEA) Assay for cysteine-aspartic acid protease (CASP3) using HepaRG (AID 2283477)
# Procedure, shortened: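 HepaRG, 48 h exposure, 8 conc. (top 100 uM, half-log steps, duplicate), 0.5% DMSO vehicle; qRT-PCR of CASP3 transcript, housekeeping-normalised (ACTB/GAPDH/POLR2A); bidirectional curve fit vs DMSO baseline.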
# [8] = read-out: Cytochrome P450 (CYP24A1), CYP24A1 (gene 1591); assay: LTEA_HepaRG_CYP24A1: Life Technologies and Expression Analysis (LTEA) Assay for Cytochrome P450 (CYP24A1) using HepaRG (AID 2283478)
# Procedure, shortened: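 qRT-PCR read-out: CYP24A1 transcript levels normalized to three housekeeping genes, bidirectional curve fits against 0.5% DMSO baseline. Human HepaRG cells treated 48 h with chemicals at eight concentrations from 100 uM in half-log steps.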
# [9] = read-out: Cytochrome P450 (CYP1A2), CYP1A2 (gene 1544); assay: LTEA_HepaRG_CYP1A2: Life Technologies and Expression Analysis (LTEA) Assay for Cytochrome P450 (CYP1A2) using HepaRG (AID 2283479)
# Procedure, shortened: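 HepaRG, 48 h exposure, top 100 uM, half-log 8-pt, 0.5% DMSO vehicle, duplicates. Readout: TaqMan qRT-PCR of CYP1A2 mRNA, housekeeping-normalized (ACTB/GAPDH/POLR2A). Gain/loss fit relative to DMSO baseline.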
# [10] = read-out: cysteine-aspartic acid protease (CASP8), CASP8 (gene 841); assay: LTEA_HepaRG_CASP8: Life Technologies and Expression Analysis (LTEA) Assay for cysteine-aspartic acid protease (CASP8) using HepaRG (AID 2283480)
# Procedure, shortened: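 Concentration-response in duplicate up to 100 uM (half-log steps, 0.5% DMSO) on differentiated HepaRG cultures for 48 h. Expression change of CASP8 mRNA is determined by TaqMan qRT-PCR with housekeeping-gene normalization.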
# [11] = read-out: Cytochrome P450 (CYP2B6), CYP2B6 (gene 1555); assay: LTEA_HepaRG_CYP2B6: Life Technologies and Expression Analysis (LTEA) Assay for Cytochrome P450 (CYP2B6) using HepaRG (AID 2283481)
# Procedure, shortened: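 Read-out is CYP2B6 mRNA by TaqMan qRT-PCR, normalized to three housekeeping genes and fitted bidirectionally against 0.5% DMSO baseline. Human HepaRG cells received test chemicals for 48 h, top concentration 100 uM, half-log dilutions.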
# [12] = read-out: Cytochrome P450 2C19 (Homo sapiens) (UniProt P33261); assay: LTEA_HepaRG_CYP2C19: Life Technologies and Expression Analysis (LTEA) Assay for CYP2C19 using HepaRG (AID 2283482)
# Procedure, shortened: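 HepaRG, 48 h chemical exposure, 8-pt half-log series from 100 uM in 0.5% DMSO, duplicates. Readout: CYP2C19 mRNA by TaqMan qRT-PCR, housekeeping-normalized. Bidirectional fit vs DMSO baseline; phenobarbital 1mM as induction control.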
# [13] = read-out: CYP2C8 (gene 1558); assay: LTEA_HepaRG_CYP2C8: Life Technologies and Expression Analysis (LTEA) Assay for CYP2C8 using HepaRG (AID 2283483)
# Procedure, shortened: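 This is a transcriptional endpoint in HepaRG cultures: 48 h exposure, highest concentration 100 uM. CYP2C8 mRNA is quantified by TaqMan qRT-PCR.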
# [14] = read-out: CYP2C9 (gene 1559); assay: LTEA_HepaRG_CYP2C9: Life Technologies and Expression Analysis (LTEA) Assay for CYP2C9 using HepaRG (AID 2283484)
# Procedure, shortened: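 Eight-point concentration-response (highest 100 uM, half-log dilutions) in HepaRG cells for 48 h; CYP2C9 expression by qRT-PCR normalized to ACTB, GAPDH, POLR2A. Bidirectional fit, DMSO baseline.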
# [15] = read-out: CYP2E1 (gene 1571); assay: LTEA_HepaRG_CYP2E1: Life Technologies and Expression Analysis (LTEA) Assay for CYP2E1 using HepaRG (AID 2283485)
# Procedure, shortened: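 Assay uses 48 h exposure of HepaRG hepatic cells, eight concentrations to 100 uM. Expression of CYP2E1 is quantified by TaqMan qRT-PCR with ACTB, GAPDH and POLR2A normalization; curves fitted in both directions relative to vehicle.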
# [16] = read-out: CYP4A11 (gene 1579); assay: LTEA_HepaRG_CYP4A11: Life Technologies and Expression Analysis (LTEA) Assay for CYP4A11 using HepaRG (AID 2283486)
# Procedure, shortened: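 CYP4A11 transcript levels were quantified by TaqMan qRT-PCR after HepaRG human liver cells were treated for 48 hours with test chemicals (top 100 uM, half-log dilutions, 0.5% DMSO). Gain or loss of signal was fitted relative to DMSO.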
# [17] = read-out: Cytochrome P450 3A4 (Homo sapiens) (UniProt P08684); assay: LTEA_HepaRG_CYP3A4: Life Technologies and Expression Analysis (LTEA) Assay for CYP3A4 using HepaRG (AID 2283487)
# Procedure, shortened: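 HepaRG, 48 h exposure, 8-pt CRC from 100 uM (half-log), 0.5% DMSO, duplicates; serum-free induction medium. Readout: CYP3A4 mRNA, qRT-PCR, ACTB/GAPDH/POLR2A normalization. Bidirectional fit vs DMSO.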
# [18] = read-out: DNA damage-inducible transcript 3 (DDIT3), DDIT3 (gene 1649); assay: LTEA_HepaRG_DDIT3: Life Technologies and Expression Analysis (LTEA) Assay for DNA damage-inducible transcript 3 (DDIT3) using HepaRG (AID 2283488)
# Procedure, shortened: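 Eight-point concentration-response (100 uM highest, half-log dilutions) in HepaRG, 48 h, duplicate wells. Endpoint: qRT-PCR mRNA, normalized (ACTB, GAPDH, POLR2A), bidirectional fitting with DMSO as baseline.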
# [19] = read-out: Pro-epidermal growth factor (Homo sapiens) (UniProt P01133); assay: LTEA_HepaRG_EGF: Life Technologies and Expression Analysis (LTEA) Assay for Epidermal growth factor (EGF) using HepaRG (AID 2283489)
# Procedure, shortened: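 qRT-PCR readout of EGF transcript after 48 h chemical exposure of HepaRG cells; eight concentrations from 100 uM down in half-log steps, duplicate wells, 0.5% DMSO vehicle. Bidirectional curve fitting against DMSO baseline.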
# [20] = read-out: Early growth response protein 1 (EGR1) transcription factor, EGR1 (gene 1958); assay: LTEA_HepaRG_EGR1: Life Technologies and Expression Analysis (LTEA) Assay for Early growth response protein 1 (EGR1) transcription factor using HepaRG (AID 2283490)
# Procedure, shortened: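 EGR1 expression change in human HepaRG after 48 h chemical exposure, assessed by housekeeping-normalized qRT-PCR; concentration-response up to 100 uM, fitted in both directions against DMSO controls.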
# Caspase-3 (Homo sapiens), sequence (P42574 whole entry, looked up): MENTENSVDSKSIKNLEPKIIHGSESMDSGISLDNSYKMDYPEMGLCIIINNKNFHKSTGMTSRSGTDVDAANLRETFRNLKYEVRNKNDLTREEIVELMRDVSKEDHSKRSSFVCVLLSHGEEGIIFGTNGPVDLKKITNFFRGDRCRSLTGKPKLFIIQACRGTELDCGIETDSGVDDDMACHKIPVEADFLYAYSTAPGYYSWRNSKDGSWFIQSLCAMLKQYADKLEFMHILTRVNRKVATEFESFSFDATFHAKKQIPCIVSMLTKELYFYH
# Cytochrome P450 3A4 (Homo sapiens), sequence (P08684 whole entry, looked up): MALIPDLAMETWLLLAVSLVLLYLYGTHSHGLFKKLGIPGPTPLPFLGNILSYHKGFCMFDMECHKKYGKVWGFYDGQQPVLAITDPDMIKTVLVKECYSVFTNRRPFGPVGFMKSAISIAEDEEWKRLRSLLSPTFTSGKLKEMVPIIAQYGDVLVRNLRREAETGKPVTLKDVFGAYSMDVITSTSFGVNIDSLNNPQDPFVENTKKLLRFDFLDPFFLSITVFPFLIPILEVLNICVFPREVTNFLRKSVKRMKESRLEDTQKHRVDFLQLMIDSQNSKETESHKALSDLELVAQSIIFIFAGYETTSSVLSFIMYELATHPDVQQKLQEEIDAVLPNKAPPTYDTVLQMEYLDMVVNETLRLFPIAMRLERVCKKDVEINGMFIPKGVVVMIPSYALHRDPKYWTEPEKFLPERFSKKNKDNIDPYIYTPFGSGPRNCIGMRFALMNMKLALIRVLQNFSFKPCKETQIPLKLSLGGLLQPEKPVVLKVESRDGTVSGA
# Cytochrome P450 2C19 (Homo sapiens), sequence (P33261 whole entry, looked up): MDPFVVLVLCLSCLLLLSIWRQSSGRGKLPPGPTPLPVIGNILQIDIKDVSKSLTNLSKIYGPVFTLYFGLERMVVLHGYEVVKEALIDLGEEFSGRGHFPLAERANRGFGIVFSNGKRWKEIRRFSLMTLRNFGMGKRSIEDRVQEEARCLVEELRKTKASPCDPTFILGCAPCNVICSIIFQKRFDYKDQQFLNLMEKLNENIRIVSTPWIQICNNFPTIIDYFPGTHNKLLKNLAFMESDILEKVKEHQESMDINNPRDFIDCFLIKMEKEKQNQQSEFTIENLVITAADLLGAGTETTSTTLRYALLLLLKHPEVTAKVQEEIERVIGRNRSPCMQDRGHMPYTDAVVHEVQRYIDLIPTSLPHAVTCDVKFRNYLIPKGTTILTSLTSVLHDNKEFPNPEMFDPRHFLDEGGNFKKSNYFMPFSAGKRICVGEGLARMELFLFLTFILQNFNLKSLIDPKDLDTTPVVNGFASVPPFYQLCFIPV
# Apoptosis regulator Bcl-2 (Homo sapiens), sequence (P10415 whole entry, looked up): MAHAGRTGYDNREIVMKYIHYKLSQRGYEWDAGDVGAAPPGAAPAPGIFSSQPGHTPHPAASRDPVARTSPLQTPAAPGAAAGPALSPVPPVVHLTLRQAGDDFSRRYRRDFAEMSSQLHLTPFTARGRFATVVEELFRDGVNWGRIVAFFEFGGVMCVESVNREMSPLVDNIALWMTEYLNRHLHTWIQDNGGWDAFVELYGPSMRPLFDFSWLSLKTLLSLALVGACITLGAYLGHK
smiles,measurement,setting,value
Cc1oc2c(NC(=O)c3c(Cl)cccc3Cl)cccc2c1C(C)(C)O,outcome,[1],inactive
same,AC50,[2],15.8 µM (active)
same,outcome,[3],inactive
same,AC50,[4],50.7 µM (active)
same,AC50,[5],55.3 µM (active)
same,outcome,[6],inactive
same,outcome,[7],inactive
same,outcome,[8],inactive
same,AC50,[9],12.7 µM (active)
same,outcome,[10],inactive
same,AC50,[11],32.8 µM (active)
same,AC50,[12],33.5 µM (active)
same,AC50,[13],35.8 µM (active)
same,AC50,[14],33.8 µM (active)
same,AC50,[15],39.7 µM (active)
same,AC50,[16],24.6 µM (active)
same,AC50,[17],81.9 µM (active)
same,AC50,[18],33.2 µM (active)
same,outcome,[19],inactive
Cc1occc1C(=O)Nc1ccc(C(=O)N2CCC(F)(F)/C(=C\C(=O)N3CCC(N4CCCCC4)CC3)c3ccccc32)cc1,outcome,[1],inactive
same,AC50,[2],44.8 µM (active)
same,outcome,[3],inactive
same,AC50,[4],39 µM (active)
same,outcome,[5],inactive
same,outcome,[6],inactive
same,outcome,[7],inactive
same,outcome,[8],inactive
same,AC50,[9],18.4 µM (active)
same,outcome,[10],inactive
same,AC50,[11],47.4 µM (active)
same,AC50,[12],43.7 µM (active)
same,AC50,[13],56.5 µM (active)
same,AC50,[14],44.2 µM (active)
same,AC50,[15],31.2 µM (active)
same,AC50,[16],49 µM (active)
same,outcome,[17],inactive
same,AC50,[18],42.3 µM (active)
same,outcome,[19],inactive
same,outcome,[20],inactive
O=C1c2ccccc2C(=O)N1CCc1noc(-c2ccc(CN3CCCCCC3)s2)n1,outcome,[1],inactive
same,outcome,[3],inactive
same,outcome,[4],inactive
same,outcome,[5],inactive
same,outcome,[6],inactive
same,outcome,[7],inactive
same,outcome,[8],inactive
same,AC50,[9],6.97 µM (active)
same,outcome,[10],inactive
same,AC50,[11],27.9 µM (active)
same,outcome,[12],inactive
same,outcome,[13],inactive
same,outcome,[14],inactive
same,outcome,[15],inactive
same,outcome,[16],inactive
same,outcome,[17],inactive
same,outcome,[18],inactive
same,outcome,[19],inactive
same,outcome,[20],inactive
C[C@]12CC[C@@H]3c4ccc(O)cc4CC[C@H]3[C@@H]1CC[C@H]2O,outcome,[1],inactive
same,outcome,[3],inactive
same,AC50,[4],50 µM (active)
same,outcome,[5],inactive
same,outcome,[6],inactive
same,outcome,[7],inactive
same,outcome,[8],inactive
same,outcome,[9],inactive
same,outcome,[10],inactive
same,AC50,[11],1.19 µM (active)
same,AC50,[13],1.46 µM (active)
same,outcome,[14],inactive
same,AC50,[15],88.4 µM (active)
same,AC50,[16],78.2 µM (active)
same,outcome,[17],inactive
same,outcome,[18],inactive
same,outcome,[19],inactive
same,outcome,[20],inactive
Cc1ncc(CO)c(CO)c1O,outcome,[1],inactive
same,outcome,[3],inactive
same,outcome,[4],inactive
same,outcome,[5],inactive
same,outcome,[6],inactive
same,outcome,[7],inactive
same,outcome,[8],inactive
same,outcome,[9],inactive
same,outcome,[10],inactive
same,outcome,[11],inactive
same,outcome,[13],inactive
same,outcome,[14],inactive
same,outcome,[15],inactive
same,outcome,[16],inactive
same,outcome,[17],inactive
same,outcome,[18],inactive
same,outcome,[19],inactive
same,outcome,[20],inactive
O=C(O)Cc1cc(I)c(Oc2ccc(O)c(I)c2)c(I)c1,outcome,[1],inactive
same,outcome,[3],inactive
same,AC50,[4],84.9 µM (active)
same,AC50,[5],84 µM (active)
same,outcome,[6],inactive
same,outcome,[7],inactive
same,outcome,[8],inactive
same,AC50,[9],2.37 µM (active)
same,outcome,[10],inactive
same,AC50,[11],93.8 µM (active)
same,AC50,[12],93.1 µM (active)
same,outcome,[13],inactive
same,AC50,[14],79.5 µM (active)
same,AC50,[15],70.6 µM (active)
same,AC50,[16],74 µM (active)
same,AC50,[17],41.6 µM (active)
same,AC50,[18],78.9 µM (active)
same,outcome,[19],inactive
same,outcome,[20],inactive
